Measured values taken from ChEMBL document CHEMBL4513216, “Probing the Open Global Health Chemical Diversity Library for Multistage-Active Starting Points for Next-Generation Antimalarials” (ACS Infect Dis, 2020).
Out of some 68,000 compounds screened, about 2,700 (4%) showed an effect of 50% or more. The full list was thinned out, with strong results kept by preference.

test system: Plasmodium berghei; experiment: Screen against P. berghei liver stage (PbLuc), transformed with Luciferase, at 2uM; assay type: functional, HepG2; settings: tested at 2 uM

Question: Which INHIBITION does the source give for `CC(C)N(C)CCC(=O)N1CCCC(c2ccc(C(=O)O)cc2)C1` (stereo not given) here?
Answer: The INHIBITION was -1.98%.

Question: Which INHIBITION does the source give for `Cc1nc(C(=O)N2CCCC(c3nc(C(C)C)cs3)C2)c[nH]1` (stereo not given) here?
Answer: Its INHIBITION is 77.56%.

Question: Which INHIBITION does the source give for `CC(C)Nc1nc2c(c(NC3CC3)n1)CCN(Cc1nccn1C)CC2` here?
Answer: The INHIBITION was 34.71%.

Question: How did the INHIBITION turn out when `CC(Cn1cccn1)NCC(=O)NCCc1cccs1` (stereo not given) was run?
Answer: Its INHIBITION is 66.99%.

Question: `CCOCCOC(C)C(=O)NCc1cn2cc(Br)ccc2n1` (stereo not given) was tested. Which INHIBITION did it give?
Answer: The INHIBITION was -4.1%.

Question: With `CC(NC(=O)c1cccnc1N(C)C)c1ccccc1Br` (stereo not given) as the molecule, how does the INHIBITION read?
Answer: Its INHIBITION is 20.32%.

Question: `CN(C)c1nccc(C2CN(S(C)(=O)=O)C2)n1` was tested. Which INHIBITION did it give?
Answer: The INHIBITION was 40.78%.

Question: With `COc1ccccc1CC(=O)N1CCC(NCc2ccncc2)CC1` as the molecule, how does the INHIBITION read?
Answer: The INHIBITION was 44.71%.

Question: `COc1ccc(CN2CCC3(CCN(c4cccnc4)C3=O)C2)cc1` (stereo not given) was tested. Which INHIBITION did it give?
Answer: The INHIBITION was 0.83%.

Question: For `COc1cc(C)c(CN2CCC3(CC2)C(C(=O)O)CC(=O)N3C)cc1C` (stereo not given), which INHIBITION is on record?
Answer: Its INHIBITION is 1.82%.

Question: For `Cc1cccc(-c2noc(C)c2C(=O)NC2CCCOC2)c1` (stereo not given), which INHIBITION is on record?
Answer: Its INHIBITION is -3.96%.

Question: How did the INHIBITION turn out when `O=C(Nc1cccnc1)[C@H]1CN(Cc2ccccn2)C[C@H]2OCC[C@@H]12` was run?
Answer: Its INHIBITION is -43.55%.

Question: With `COCc1noc(CCNC(=O)c2ccc(C3CCCO3)s2)n1` (stereo not given) as the molecule, how does the INHIBITION read?
Answer: The INHIBITION was -31.23%.

Question: `CC[C@@H]1N(Cc2nccs2)CCC[C@]12CCC(=O)N2CCOC` was tested. Which INHIBITION did it give?
Answer: Its INHIBITION is 65.26%.

Question: How did the INHIBITION turn out when `Cc1ccoc1C(=O)NC1CCN(Cc2cccc3ccccc23)CC1` was run?
Answer: Its INHIBITION is 3.48%.

Question: `CC1CN(Cc2nc(Cc3ccccc3F)no2)CCN1C` (stereo not given) was tested. Which INHIBITION did it give?
Answer: Its INHIBITION is 17.25%.

Question: How did the INHIBITION turn out when `Cc1cc(C)n(CC2CCCN2C(=O)Cc2c(C)nn(C)c2C)n1` (stereo not given) was run?
Answer: The INHIBITION was -15.05%.

Question: `COc1ccc(NC(=O)CN2CCCCC2C2OCCO2)cc1` (stereo not given) was tested. Which INHIBITION did it give?
Answer: Its INHIBITION is -13.68%.

Question: How did the INHIBITION turn out when `Cc1ccc(C(=O)NC2CCCN(S(C)(=O)=O)C2)c(=O)[nH]1` (stereo not given) was run?
Answer: The INHIBITION was -34.79%.

Question: Which INHIBITION does the source give for `CCc1nnc(C(C)N(C)Cc2c(C)nn(-c3ccccc3)c2C)o1` (stereo not given) here?
Answer: Its INHIBITION is 63.1%.

Question: Which INHIBITION does the source give for `Cc1ncsc1CCN(C)C(=O)CN1CCCCCC1=O` here?
Answer: The INHIBITION was 24.36%.

Question: `CC1(C)[C@@H]2CC=C(CN3CCCn4nc(CCC(=O)O)cc4C3)[C@H]1C2` was tested. Which INHIBITION did it give?
Answer: Its INHIBITION is 6.88%.

Question: For `Cc1ccc(CN[C@@H]2CO[C@H](CNS(=O)(=O)c3ccccc3)[C@H]2O)cc1`, which INHIBITION is on record?
Answer: Its INHIBITION is -6.18%.

Question: With `O=S(=O)(Cc1ccc(F)c(Cl)c1)NC(CO)c1ccco1` (stereo not given) as the molecule, how does the INHIBITION read?
Answer: Its INHIBITION is 26.62%.

Question: How did the INHIBITION turn out when `COc1cc(C)nc(N2CCN(C(=O)COCC(F)(F)F)CC2)n1` was run?
Answer: The INHIBITION was 51.21%.

Question: With `CC(C)n1nc(Cn2cccc2)c2c1CN(Cc1ccoc1)C2` as the molecule, how does the INHIBITION read?
Answer: The INHIBITION was 51.4%.

Question: For `O=C(NCC1CCCCC1)N1C[C@@H]2C[C@@H]1CN2`, which INHIBITION is on record?
Answer: Its INHIBITION is -3.1%.

Question: `COc1cccc(NC(=O)NCc2cnn(C)c2)c1` was tested. Which INHIBITION did it give?
Answer: The INHIBITION was 7.33%.

Question: `Cc1ncsc1CN1Cc2cnn(C)c2C(COCC2CC2)C1` (stereo not given) was tested. Which INHIBITION did it give?
Answer: Its INHIBITION is 50.17%.

Question: For `O=c1[nH]c(-c2ccc(Cl)cc2)nc2c1CCNC2`, which INHIBITION is on record?
Answer: The INHIBITION was 57.21%.

Question: Which INHIBITION does the source give for `CO[C@H]1CO[C@@]2(CCCN(C(=O)N3CCCC3)C2)C1` here?
Answer: Its INHIBITION is 28.13%.

Question: How did the INHIBITION turn out when `O=C(CS(=O)(=O)Cc1ccc(F)cc1)NCc1ccccc1F` was run?
Answer: The INHIBITION was -54.34%.

Question: Which INHIBITION does the source give for `COc1ccc(Cc2ncc3c(n2)CN(C(=O)CO)C3)cc1` here?
Answer: Its INHIBITION is 6.39%.

Question: With `CC(C#N)(NC(=O)COc1ccccc1Br)C1CC1` (stereo not given) as the molecule, how does the INHIBITION read?
Answer: Its INHIBITION is 8.78%.

Question: With `O=C(C1CCCc2[nH]ncc21)N1CCCC2(C1)OCCO2` (stereo not given) as the molecule, how does the INHIBITION read?
Answer: Its INHIBITION is 64.92%.

Question: `CSCCc1nc(-c2ccc3c(c2)OCO3)n(C)n1` was tested. Which INHIBITION did it give?
Answer: The INHIBITION was 12.74%.

Question: Which INHIBITION does the source give for `O=C(NCCc1cccc(F)c1)NCC(O)c1cccc(F)c1` (stereo not given) here?
Answer: The INHIBITION was -47.97%.

Question: With `Cn1ccnc1-c1ccc(NCc2cn3c(n2)SCC3)nn1` as the molecule, how does the INHIBITION read?
Answer: Its INHIBITION is -75.92%.

Question: For `O=C(NCC1CC1)C1CN(C(=O)c2cccnc2)CC12CCOCC2` (stereo not given), which INHIBITION is on record?
Answer: The INHIBITION was -1.37%.

Question: How did the INHIBITION turn out when `CC(C1CC1)N(C)C(=O)CCn1cccn1` (stereo not given) was run?
Answer: Its INHIBITION is 31.51%.

Question: How did the INHIBITION turn out when `CCC(=O)NCC(=O)NCC(C)(C)c1cccc(Br)c1` was run?
Answer: The INHIBITION was 15.2%.

Question: `CCn1cncc1CNc1ccc(-c2nc(CC(C)C)no2)cn1` was tested. Which INHIBITION did it give?
Answer: Its INHIBITION is -15.11%.

Question: `Cc1ccc2c(c1)c(CNC(=O)C1CCN(CC(N)=O)CC1)nn2C` was tested. Which INHIBITION did it give?
Answer: The INHIBITION was 58.53%.

Question: With `COc1ccc(C(C(=O)O)N2CCC(O)(c3cccnc3)CC2)cc1F` (stereo not given) as the molecule, how does the INHIBITION read?
Answer: Its INHIBITION is -38.97%.

Question: `Cc1nc(=O)c(CC(=O)N2C[C@H]3CC[C@@H](C2)N(CC2CCC2)C3)c(C)[nH]1` was tested. Which INHIBITION did it give?
Answer: Its INHIBITION is 25.47%.

Question: For `CCN(CC1CCCO1)C(=O)Nc1cc(OC)c(OC)cc1C` (stereo not given), which INHIBITION is on record?
Answer: Its INHIBITION is -19.76%.

Question: With `COc1ccc(-c2cc(C3CCOC3)c(C#N)c(N)n2)cn1` (stereo not given) as the molecule, how does the INHIBITION read?
Answer: The INHIBITION was 7.64%.

Question: `CN1CCC(N(C)C(=O)CCc2ccc(F)c(F)c2)C1=O` (stereo not given) was tested. Which INHIBITION did it give?
Answer: The INHIBITION was 20.14%.

Question: `Cn1cc(C2CCCN2C(=O)CCCOCc2ccccc2)cn1` (stereo not given) was tested. Which INHIBITION did it give?
Answer: The INHIBITION was -3.9%.

Question: With `CN(C)c1nc2c(c(N(C)C)n1)CCN(C(=O)CN1CCC(O)CC1)C2` as the molecule, how does the INHIBITION read?
Answer: Its INHIBITION is 13.99%.

Question: How did the INHIBITION turn out when `CC(C)NC(=O)c1nnn(-c2cccc(C(F)(F)F)c2)c1C1CC1` was run?
Answer: The INHIBITION was -66.52%.

Question: For `CC(=O)N1CCCC1c1cc(N2CCN(CC3CC3)CC2)cc(C)n1` (stereo not given), which INHIBITION is on record?
Answer: The INHIBITION was 6.89%.

Question: With `CCOc1ncnc2c1CCN(S(=O)(=O)c1ccccc1)CC2` as the molecule, how does the INHIBITION read?
Answer: The INHIBITION was 55.07%.

Question: With `O=C(CCc1ccccc1)C1CCCN(Cc2cncn2C2CC2)C1` (stereo not given) as the molecule, how does the INHIBITION read?
Answer: Its INHIBITION is 21.67%.

Question: For `CC(=O)N1CCC2(CC1)CCN(S(=O)(=O)c1ccccc1)C2`, which INHIBITION is on record?
Answer: The INHIBITION was 27.65%.

Question: Which INHIBITION does the source give for `CCc1nccn1C1CCCN(C(=O)c2ccc3nncn3c2)C1` (stereo not given) here?
Answer: The INHIBITION was -32.49%.

Question: With `Cc1nc2cc(O)nn2c(C)c1CCC(=O)N(C)Cc1ccccc1` as the molecule, how does the INHIBITION read?
Answer: Its INHIBITION is 37.41%.

Question: How did the INHIBITION turn out when `O=C(NCc1cncc2c1CCN(C1CCOCC1)C2)c1ccno1` was run?
Answer: Its INHIBITION is 36.06%.

Question: For `COC(=O)c1cccc2nc([C@H]3CCN(C4CCN(C)CC4)C3)oc12`, which INHIBITION is on record?
Answer: The INHIBITION was 21.06%.

Question: Which INHIBITION does the source give for `CC(C)NC(=O)N1CCCC(Cn2cc(-c3ccc(F)cc3)nn2)C1` (stereo not given) here?
Answer: The INHIBITION was -17.86%.

Question: How did the INHIBITION turn out when `Cn1cc(N2CCC3(CCN(C(=O)[C@H]4CCCO4)C3)C2=O)cn1` (stereo not given in full) was run?
Answer: Its INHIBITION is -28.81%.

Question: How did the INHIBITION turn out when `O=C(C1CCOCC1)N1C[C@@H]2CC[C@H]1CN(C1Cc3ccccc3C1)C2` was run?
Answer: Its INHIBITION is 27.33%.

Question: `CN(CC(=O)N1CCC(COc2ccccc2)CC1)c1cnccn1` was tested. Which INHIBITION did it give?
Answer: The INHIBITION was 52.47%.

Question: Which INHIBITION does the source give for `CCCSCC(=O)N1C[C@@H]2CC[C@H]1CN(Cc1cccnc1)C2` here?
Answer: Its INHIBITION is 16.1%.

Question: How did the INHIBITION turn out when `CCc1nnc(CNC(=O)CCN2CCN(c3cccc(C)c3)CC2)s1` was run?
Answer: Its INHIBITION is -27.19%.

Question: With `O=C1C[C@H]2[C@@H](CCN2C(=O)Cc2ccsc2)N1Cc1cccnc1` as the molecule, how does the INHIBITION read?
Answer: The INHIBITION was 52.91%.

Question: `CCC(CNC(=O)Cc1c(C)noc1C)N1CCCC1` (stereo not given) was tested. Which INHIBITION did it give?
Answer: The INHIBITION was -15.63%.

Question: `Cc1nn(C)c(N(C)C)c1CNCC(O)c1ccccc1F` (stereo not given) was tested. Which INHIBITION did it give?
Answer: Its INHIBITION is 49.9%.

Question: `CCn1nccc1S(=O)(=O)N1CCC2(CCCN(C(C)C)C2=O)C1` (stereo not given) was tested. Which INHIBITION did it give?
Answer: The INHIBITION was 17.2%.

Question: For `Cc1occc1C(=O)N1CCC2(CCC(C(=O)NCC3CC3)O2)CC1` (stereo not given), which INHIBITION is on record?
Answer: Its INHIBITION is 51.19%.
